# Experiments:
# Assay in all cases: DAPPL (digital affinity profiling via proximity ligation, sequencing); 10 mM Tris-HCl pH 7.5, 50 mM NaCl, 1 mM DTT, 4% glycerol, room temperature, 30 min; GST-TFs on glutathione beads, 16-mer random dsDNA library, 0.1% formaldehyde crosslink after washing; high values mean tight binding
# Conditions in all cases: protein: recombinant; tags: N-terminal GST; dsDNA, one strand shown
# ELK4 = target: T1, ELK4 (Homo sapiens, UniProt P28324-2 1-405)
# T1 sequence: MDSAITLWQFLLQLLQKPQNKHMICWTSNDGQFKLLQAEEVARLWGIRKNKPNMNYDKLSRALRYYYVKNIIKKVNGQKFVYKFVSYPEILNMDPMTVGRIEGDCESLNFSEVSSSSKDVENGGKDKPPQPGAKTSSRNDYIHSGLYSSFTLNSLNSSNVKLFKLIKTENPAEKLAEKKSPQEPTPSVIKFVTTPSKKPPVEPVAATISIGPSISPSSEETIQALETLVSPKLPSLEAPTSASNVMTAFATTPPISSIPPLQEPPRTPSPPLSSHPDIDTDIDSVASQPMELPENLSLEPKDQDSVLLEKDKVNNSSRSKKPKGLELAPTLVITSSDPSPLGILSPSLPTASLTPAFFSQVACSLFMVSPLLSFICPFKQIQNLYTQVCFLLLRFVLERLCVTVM
# How it was run: (§1)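 Beads coated with glutathione captured GST-fused human transcription factors that had been expressed in yeast, and the factors were then given DNA barcodes and pooled with a tag-only sample. The pools were incubated with 200 nmole of a random double-stranded 16-mer DNA library in Tris/NaCl/DTT/glycerol buffer for 30 min at room temperature, washed, crosslinked with 0.1% formaldehyde and proximity-ligated with BsaI/T4 ligase at 37 °C for 1 h. PCR amplification and Illumina NextSeq500 sequencing came last. Binding signal is each hexamer's read frequency for a factor divided by its frequency for the tag-only sample.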
# ELF3 = target: T2, ELF3 (Homo sapiens, UniProt P78545 1-371)
# T2 sequence: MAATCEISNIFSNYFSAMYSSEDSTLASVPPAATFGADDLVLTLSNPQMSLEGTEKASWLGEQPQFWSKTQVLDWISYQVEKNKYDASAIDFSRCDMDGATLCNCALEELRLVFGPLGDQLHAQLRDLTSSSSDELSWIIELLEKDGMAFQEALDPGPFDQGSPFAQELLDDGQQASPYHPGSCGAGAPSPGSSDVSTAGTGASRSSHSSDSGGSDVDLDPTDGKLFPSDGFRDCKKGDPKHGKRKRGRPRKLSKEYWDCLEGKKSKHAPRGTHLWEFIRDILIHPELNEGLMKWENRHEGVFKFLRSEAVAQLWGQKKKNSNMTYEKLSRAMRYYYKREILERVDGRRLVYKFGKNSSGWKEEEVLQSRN
# How it was run: as §1
# ETV1 = ETV1 (Homo sapiens, UniProt P50549 1-477)
# Chain of ETV1 (P50549 whole entry): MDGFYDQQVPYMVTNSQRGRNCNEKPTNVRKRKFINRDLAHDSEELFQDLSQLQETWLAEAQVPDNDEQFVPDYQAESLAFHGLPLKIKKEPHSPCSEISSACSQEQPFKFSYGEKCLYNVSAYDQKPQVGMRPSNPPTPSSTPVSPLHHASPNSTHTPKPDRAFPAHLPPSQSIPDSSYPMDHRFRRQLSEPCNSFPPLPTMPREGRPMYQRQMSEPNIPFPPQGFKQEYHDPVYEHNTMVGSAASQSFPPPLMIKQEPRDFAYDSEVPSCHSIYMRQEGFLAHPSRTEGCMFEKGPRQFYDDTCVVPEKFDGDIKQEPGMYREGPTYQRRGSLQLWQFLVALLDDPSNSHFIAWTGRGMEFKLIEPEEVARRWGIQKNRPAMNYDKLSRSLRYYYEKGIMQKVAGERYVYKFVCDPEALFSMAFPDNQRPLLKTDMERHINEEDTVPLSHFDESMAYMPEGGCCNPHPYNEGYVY
# How it was run: as §1
# ERF = target: T3, ERF (Homo sapiens, UniProt P50548 1-548)
# T3 sequence: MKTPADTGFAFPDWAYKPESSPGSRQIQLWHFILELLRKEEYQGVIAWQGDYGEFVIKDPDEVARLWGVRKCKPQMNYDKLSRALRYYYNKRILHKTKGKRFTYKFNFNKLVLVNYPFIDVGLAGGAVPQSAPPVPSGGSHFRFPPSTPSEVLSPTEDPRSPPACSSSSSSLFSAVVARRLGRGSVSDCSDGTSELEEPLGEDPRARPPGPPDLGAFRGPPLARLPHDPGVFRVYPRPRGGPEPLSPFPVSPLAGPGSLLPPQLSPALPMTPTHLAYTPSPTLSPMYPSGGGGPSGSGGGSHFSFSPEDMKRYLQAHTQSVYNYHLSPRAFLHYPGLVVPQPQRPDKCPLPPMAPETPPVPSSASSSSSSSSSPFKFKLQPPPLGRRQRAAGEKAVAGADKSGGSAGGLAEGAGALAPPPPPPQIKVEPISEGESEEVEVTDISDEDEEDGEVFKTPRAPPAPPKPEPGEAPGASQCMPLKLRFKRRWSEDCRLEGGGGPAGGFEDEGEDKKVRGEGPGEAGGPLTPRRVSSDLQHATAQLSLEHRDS
# How it was run: as §1
# ETV3L = target: T4, ETV3L (Homo sapiens, UniProt Q6ZN32 1-361)
# T4 sequence: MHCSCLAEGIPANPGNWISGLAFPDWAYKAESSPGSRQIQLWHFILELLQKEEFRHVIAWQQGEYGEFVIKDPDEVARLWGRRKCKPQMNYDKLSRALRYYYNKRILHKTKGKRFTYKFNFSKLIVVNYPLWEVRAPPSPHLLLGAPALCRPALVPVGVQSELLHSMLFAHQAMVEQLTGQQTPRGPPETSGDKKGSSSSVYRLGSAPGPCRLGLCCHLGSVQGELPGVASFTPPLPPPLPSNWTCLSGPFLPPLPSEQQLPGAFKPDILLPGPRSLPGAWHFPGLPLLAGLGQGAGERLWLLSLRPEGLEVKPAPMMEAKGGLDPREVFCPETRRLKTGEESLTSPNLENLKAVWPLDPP
# How it was run: as §1
# ETS2 = target: T5, ETS2 (Homo sapiens, UniProt P15036 1-469)
# T5 sequence: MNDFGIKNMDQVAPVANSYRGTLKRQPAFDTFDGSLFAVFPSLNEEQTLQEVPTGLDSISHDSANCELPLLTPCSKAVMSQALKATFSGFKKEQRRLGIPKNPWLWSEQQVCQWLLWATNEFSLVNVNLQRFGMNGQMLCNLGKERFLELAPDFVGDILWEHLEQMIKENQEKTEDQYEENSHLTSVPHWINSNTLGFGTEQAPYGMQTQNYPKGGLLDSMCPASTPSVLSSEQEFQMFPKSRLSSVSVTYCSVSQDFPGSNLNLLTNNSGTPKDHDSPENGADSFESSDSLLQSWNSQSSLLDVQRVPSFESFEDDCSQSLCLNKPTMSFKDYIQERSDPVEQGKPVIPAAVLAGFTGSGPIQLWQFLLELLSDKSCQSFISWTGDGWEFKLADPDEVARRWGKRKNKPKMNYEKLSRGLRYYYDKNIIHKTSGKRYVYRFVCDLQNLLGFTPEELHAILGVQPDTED
# How it was run: as §1
# SPDEF = target: T6, SPDEF (Homo sapiens, UniProt O95238 1-335)
# T6 sequence: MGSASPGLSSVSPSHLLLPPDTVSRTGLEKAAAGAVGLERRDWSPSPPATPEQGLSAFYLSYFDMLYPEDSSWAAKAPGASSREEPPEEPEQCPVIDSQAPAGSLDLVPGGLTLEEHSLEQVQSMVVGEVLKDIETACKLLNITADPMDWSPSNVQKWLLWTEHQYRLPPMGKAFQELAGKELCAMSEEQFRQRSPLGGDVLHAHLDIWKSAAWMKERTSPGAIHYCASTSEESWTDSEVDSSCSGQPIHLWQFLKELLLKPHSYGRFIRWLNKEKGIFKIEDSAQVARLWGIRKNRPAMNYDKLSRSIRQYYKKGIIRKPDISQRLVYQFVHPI
# How it was run: as §1
# ETV7 = target: T7, ETV7 (Homo sapiens, UniProt Q9Y603 1-341)
# T7 sequence: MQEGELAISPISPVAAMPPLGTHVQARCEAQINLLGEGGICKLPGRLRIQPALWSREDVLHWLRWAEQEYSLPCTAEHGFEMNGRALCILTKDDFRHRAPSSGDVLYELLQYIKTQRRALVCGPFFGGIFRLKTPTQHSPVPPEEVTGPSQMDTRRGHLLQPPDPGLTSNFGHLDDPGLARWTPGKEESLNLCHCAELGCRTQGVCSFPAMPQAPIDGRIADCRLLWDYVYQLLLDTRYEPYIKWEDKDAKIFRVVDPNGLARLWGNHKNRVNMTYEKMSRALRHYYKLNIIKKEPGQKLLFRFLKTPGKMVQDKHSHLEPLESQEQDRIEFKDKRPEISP
# How it was run: as §1
# ETV3 = target: T8, ETV3 (Homo sapiens, UniProt P41162-2 1-143)
# T8 sequence: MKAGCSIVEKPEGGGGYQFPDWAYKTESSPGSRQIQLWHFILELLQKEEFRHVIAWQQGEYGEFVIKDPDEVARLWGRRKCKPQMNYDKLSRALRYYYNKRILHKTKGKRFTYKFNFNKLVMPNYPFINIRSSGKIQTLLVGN
# How it was run: as §1
# ETV6 = ETV6 (Homo sapiens, UniProt P41212 1-452)
# Chain of ETV6 (P41212 whole entry): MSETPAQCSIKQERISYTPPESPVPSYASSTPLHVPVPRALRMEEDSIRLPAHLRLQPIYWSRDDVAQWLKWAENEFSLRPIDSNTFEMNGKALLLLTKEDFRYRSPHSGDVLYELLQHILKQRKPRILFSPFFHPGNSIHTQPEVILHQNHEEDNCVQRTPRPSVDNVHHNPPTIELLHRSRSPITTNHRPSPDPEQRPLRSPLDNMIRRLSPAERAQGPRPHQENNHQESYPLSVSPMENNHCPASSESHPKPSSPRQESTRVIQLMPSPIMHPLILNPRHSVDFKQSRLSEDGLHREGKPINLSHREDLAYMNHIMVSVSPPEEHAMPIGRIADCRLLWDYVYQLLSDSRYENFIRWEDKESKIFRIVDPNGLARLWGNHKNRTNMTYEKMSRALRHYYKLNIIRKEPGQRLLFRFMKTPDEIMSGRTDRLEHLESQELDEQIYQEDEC
# How it was run: as §1
sequence,measurement,setting,value
CACAGC,binding signal,ELK4,"1.04 fold enrichment (6-mer frequency, TF over GST control)"
same,binding signal,ELF3,"1.04 fold enrichment (6-mer frequency, TF over GST control)"
same,binding signal,ETV1,"1.1 fold enrichment (6-mer frequency, TF over GST control)"
same,binding signal,ERF,"1.07 fold enrichment (6-mer frequency, TF over GST control)"
same,binding signal,ETV3L,"1.17 fold enrichment (6-mer frequency, TF over GST control)"
same,binding signal,ETS2,"1.01 fold enrichment (6-mer frequency, TF over GST control)"
same,binding signal,SPDEF,"1.03 fold enrichment (6-mer frequency, TF over GST control)"
same,binding signal,ETV7,"1.12 fold enrichment (6-mer frequency, TF over GST control)"
same,binding signal,ETV3,"1.05 fold enrichment (6-mer frequency, TF over GST control)"
same,binding signal,ETV6,"1.01 fold enrichment (6-mer frequency, TF over GST control)"

# — publication PMC7862700, “An all-to-all approach to the identification of sequence-specific readers for epigenetic DNA modifications on cytosine”
